About 83,000 compounds went through this panel and 20% of them were active in at least one assay; those are over-represented in the sample as a whole.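 Cell lines were cultured in 96-well plates, exposed to a single compound concentration, and assessed for percent growth 48 hours later.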 Active and inactive are the calls of the source. Rule for the calls: active = growth percent below 10; inactive = the rest.
What was measured:
Experiment in all cases: NCI-60 one-dose screen, 48 h (100 = growth as untreated, 0 = no growth, -100 = all killed)
Details in all cases: 10 µM unless noted
SK-MEL-2 melanoma = system: SK-MEL-2 melanoma
EKVX NSCLC = system: EKVX NSCLC
SN12C renal = system: SN12C renal
UO-31 renal = system: UO-31 renal
TK-10 renal = system: TK-10 renal
ACHN renal = system: ACHN renal
CAKI-1 renal = system: CAKI-1 renal
A498 renal = system: A498 renal
CCRF-CEM leukemia = system: CCRF-CEM leukemia
MOLT-4 leukemia = system: MOLT-4 leukemia
SR leukemia = system: SR leukemia
RPMI-8226 leukemia = system: RPMI-8226 leukemia
OVCAR-8 ovarian = system: OVCAR-8 ovarian
OVCAR-5 ovarian = system: OVCAR-5 ovarian
OVCAR-4 ovarian = system: OVCAR-4 ovarian
SK-OV-3 ovarian = system: SK-OV-3 ovarian
OVCAR-3 ovarian = system: OVCAR-3 ovarian
HS 578T breast = system: HS 578T breast
NCI/ADR-RES ovarian = system: NCI/ADR-RES ovarian

Measured: growth

COc1cc2c(cc1OC)C(=O)/C(=C/c1cccc(OCC(=O)c3ccccc3)c1)C2
inactive: SK-MEL-2 melanoma 44.1% | EKVX NSCLC 94.4% | SN12C renal 88.8% | TK-10 renal 122% | ACHN renal 96.9% | CAKI-1 renal 93.4% | A498 renal 103% | CCRF-CEM leukemia 38% | MOLT-4 leukemia 55.3% | SR leukemia 42.2% | RPMI-8226 leukemia 43.3% | OVCAR-8 ovarian 76.8% | OVCAR-5 ovarian 105% | OVCAR-4 ovarian 86% | SK-OV-3 ovarian 117% | OVCAR-3 ovarian 118% | HS 578T breast 77.2% | NCI/ADR-RES ovarian 50.2%
active: UO-31 renal -19.2%

c1ccc(N2c3nc4ccccc4cc3Sc3cc4ccccc4nc32)nc1
inactive: SK-MEL-2 melanoma 39.4% | EKVX NSCLC 68.9% | SN12C renal 76.1% | UO-31 renal 26.9% | TK-10 renal 114% | ACHN renal 92% | CAKI-1 renal 69% | A498 renal 73.2% | CCRF-CEM leukemia 87.5% | MOLT-4 leukemia 78% | SR leukemia 77.7% | RPMI-8226 leukemia 80.9% | OVCAR-8 ovarian 88.8% | OVCAR-5 ovarian 81.9% | OVCAR-4 ovarian 102% | SK-OV-3 ovarian 104% | OVCAR-3 ovarian 96.7% | HS 578T breast 83.2% | NCI/ADR-RES ovarian 82.7%

O=C(c1ccc(N2CCOCC2)cc1[N+](=O)[O-])N1CCOCC1
inactive: SK-MEL-2 melanoma 17.9% | EKVX NSCLC 18.9% | SN12C renal 145% | UO-31 renal 99.4% | TK-10 renal 116% | ACHN renal 100% | CAKI-1 renal 20.1% | A498 renal 104% | CCRF-CEM leukemia 104% | MOLT-4 leukemia 116% | SR leukemia 423% | RPMI-8226 leukemia 128% | OVCAR-8 ovarian 73.5% | OVCAR-5 ovarian 102% | OVCAR-4 ovarian 52% | SK-OV-3 ovarian 110% | OVCAR-3 ovarian 110% | HS 578T breast 33% | NCI/ADR-RES ovarian 108%

CCOC(=O)c1cc2oc(/C=C/c3cc(=O)c4cc(Cl)ccc4o3)cc2[nH]1
inactive: SK-MEL-2 melanoma 82.1% | EKVX NSCLC 89.7% | SN12C renal 62.4% | UO-31 renal 81.8% | TK-10 renal 113% | ACHN renal 97.8% | CAKI-1 renal 79% | A498 renal 115% | CCRF-CEM leukemia 105% | MOLT-4 leukemia 88.9% | SR leukemia 87.9% | RPMI-8226 leukemia 94.3% | OVCAR-8 ovarian 105% | OVCAR-5 ovarian 89.3% | OVCAR-4 ovarian 89.6% | SK-OV-3 ovarian 98.5% | OVCAR-3 ovarian 72.3% | HS 578T breast 71.2% | NCI/ADR-RES ovarian 93.6%

O=C(O)CCNS(=O)(=O)c1ccc(-c2ccccc2)cc1
active: SK-MEL-2 melanoma 0.624% | HS 578T breast 9.34%
inactive: EKVX NSCLC 91.6% | SN12C renal 95% | UO-31 renal 92.8% | TK-10 renal 136% | ACHN renal 97.9% | CAKI-1 renal 104% | A498 renal 115% | CCRF-CEM leukemia 111% | MOLT-4 leukemia 118% | SR leukemia 88.9% | RPMI-8226 leukemia 69% | OVCAR-8 ovarian 97.7% | OVCAR-5 ovarian 107% | OVCAR-4 ovarian 101% | SK-OV-3 ovarian 107% | OVCAR-3 ovarian 114% | NCI/ADR-RES ovarian 108%

COc1ccc(CNC(=O)c2c(C)n([O-])c3ccc(OC)cc3[n+]2=O)cc1
inactive: SK-MEL-2 melanoma 102% | EKVX NSCLC 87.8% | SN12C renal 108% | UO-31 renal 21.9% | TK-10 renal 104% | ACHN renal 111% | CAKI-1 renal 230% | A498 renal 104% | CCRF-CEM leukemia 100% | MOLT-4 leukemia 103% | SR leukemia 90.4% | RPMI-8226 leukemia 94% | OVCAR-8 ovarian 87% | OVCAR-5 ovarian 103% | OVCAR-4 ovarian 105% | SK-OV-3 ovarian 126% | OVCAR-3 ovarian 187% | NCI/ADR-RES ovarian 21.3%

O=C(COc1cccc(/C=C2\Cc3ccccc3C2=O)c1)c1ccc(Cl)cc1
inactive: SK-MEL-2 melanoma 72.8% | EKVX NSCLC 88.2% | SN12C renal 95% | UO-31 renal 18.5% | TK-10 renal 163% | ACHN renal 154% | CAKI-1 renal 104% | A498 renal 90.1% | CCRF-CEM leukemia 89.8% | MOLT-4 leukemia 107% | SR leukemia 111% | RPMI-8226 leukemia 90.2% | OVCAR-8 ovarian 90.4% | OVCAR-5 ovarian 103% | OVCAR-4 ovarian 90.1% | SK-OV-3 ovarian 130% | OVCAR-3 ovarian 120% | HS 578T breast 102% | NCI/ADR-RES ovarian 93.5%

O=C(COc1ccc(/C=C2\Oc3ccc4ccccc4c3C2=O)cc1)c1ccc([N+](=O)[O-])cc1
active: UO-31 renal 2.26% | CCRF-CEM leukemia -17.2%
inactive: SK-MEL-2 melanoma 48.6% | EKVX NSCLC 100% | SN12C renal 89.7% | TK-10 renal 117% | ACHN renal 107% | CAKI-1 renal 101% | A498 renal 103% | MOLT-4 leukemia 20.4% | SR leukemia 29% | RPMI-8226 leukemia 61.9% | OVCAR-8 ovarian 91.1% | OVCAR-5 ovarian 103% | OVCAR-4 ovarian 102% | SK-OV-3 ovarian 103% | OVCAR-3 ovarian 158% | HS 578T breast 105% | NCI/ADR-RES ovarian 101%

COc1ccc2cc(-c3nc4ccccc4[nH]3)c(=O)oc2c1
inactive: SK-MEL-2 melanoma 22.1% | EKVX NSCLC 77.3% | SN12C renal 92.3% | UO-31 renal 94.2% | TK-10 renal 119% | ACHN renal 86.2% | CAKI-1 renal 82.2% | A498 renal 95.6% | CCRF-CEM leukemia 95.3% | MOLT-4 leukemia 97.7% | SR leukemia 36.5% | RPMI-8226 leukemia 115% | OVCAR-8 ovarian 101% | OVCAR-5 ovarian 101% | OVCAR-4 ovarian 99.3% | SK-OV-3 ovarian 104% | OVCAR-3 ovarian 106% | HS 578T breast 125% | NCI/ADR-RES ovarian 93%

Cc1nn(-c2nc3ccccc3s2)c(C)c1Oc1ccccc1O
inactive: EKVX NSCLC 93.2% | SN12C renal 73.2% | UO-31 renal 38.9% | TK-10 renal 100% | ACHN renal 57.8% | CAKI-1 renal 98.8% | A498 renal 51.7% | CCRF-CEM leukemia 76.6% | MOLT-4 leukemia 31.6% | SR leukemia 19.6% | RPMI-8226 leukemia 33.1% | OVCAR-8 ovarian 50.6% | OVCAR-5 ovarian 121% | OVCAR-4 ovarian 74.9% | SK-OV-3 ovarian 75.3% | OVCAR-3 ovarian 75.5% | NCI/ADR-RES ovarian 101%
active: SK-MEL-2 melanoma -9.64%

O=C(NN1C(=O)c2cc(C(=O)O)c(C(=O)O)cc2C1=O)c1ccncc1
inactive: SK-MEL-2 melanoma 104% | EKVX NSCLC 108% | SN12C renal 93.9% | UO-31 renal 112% | TK-10 renal 88.4% | ACHN renal 102% | CAKI-1 renal 98.2% | A498 renal 112% | CCRF-CEM leukemia 103% | MOLT-4 leukemia 98.6% | SR leukemia 119% | RPMI-8226 leukemia 103% | OVCAR-8 ovarian 112% | OVCAR-5 ovarian 107% | OVCAR-4 ovarian 116% | SK-OV-3 ovarian 110% | OVCAR-3 ovarian 131% | HS 578T breast 104% | NCI/ADR-RES ovarian 116%

NC(=O)NS(=O)(=O)c1ccc(N2N=C(C(F)(F)F)CC2c2cc(C(F)(F)F)cc(C(F)(F)F)c2)cc1 (stereo unspecified)
inactive: SK-MEL-2 melanoma 11.2% | EKVX NSCLC 58.5% | SN12C renal 83.5% | UO-31 renal 49.6% | TK-10 renal 85.6% | ACHN renal 80.7% | CAKI-1 renal 78.9% | A498 renal 70.1% | CCRF-CEM leukemia 37.4% | MOLT-4 leukemia 43.2% | SR leukemia 66.2% | OVCAR-8 ovarian 79.8% | OVCAR-5 ovarian 85.7% | OVCAR-4 ovarian 69.7% | SK-OV-3 ovarian 93% | HS 578T breast 66.5% | NCI/ADR-RES ovarian 77%
active: RPMI-8226 leukemia 2.36%

Cc1ccc2c(c1)C(=O)/C(=C\Nc1ccc(C(N)=O)cc1)C(O)O2 (stereo unspecified)
inactive: SK-MEL-2 melanoma 77.4% | EKVX NSCLC 97.8% | SN12C renal 136% | UO-31 renal 79.3% | TK-10 renal 120% | ACHN renal 104% | CAKI-1 renal 82.3% | A498 renal 115% | CCRF-CEM leukemia 78.3% | MOLT-4 leukemia 80.6% | SR leukemia 97.1% | RPMI-8226 leukemia 46.5% | OVCAR-8 ovarian 97.1% | OVCAR-5 ovarian 110% | OVCAR-4 ovarian 101% | SK-OV-3 ovarian 107% | OVCAR-3 ovarian 84.6% | HS 578T breast 97.4% | NCI/ADR-RES ovarian 110%

CC1Cc2ccccc2N1C(=O)c1ccc(C(=O)c2ccccc2)cc1 (stereo unspecified)
inactive: SK-MEL-2 melanoma 19% | EKVX NSCLC 88.3% | SN12C renal 81.9% | UO-31 renal 49.8% | TK-10 renal 84.1% | ACHN renal 89.7% | CAKI-1 renal 77.8% | A498 renal 95.5% | CCRF-CEM leukemia 94.3% | MOLT-4 leukemia 91.5% | SR leukemia 97.6% | RPMI-8226 leukemia 74.3% | OVCAR-8 ovarian 88.4% | OVCAR-5 ovarian 143% | OVCAR-4 ovarian 71.2% | SK-OV-3 ovarian 102% | OVCAR-3 ovarian 78.9% | HS 578T breast 96.3% | NCI/ADR-RES ovarian 61.7%

COC(=O)c1cc2oc(/C=N\NC(=O)c3cc4oc(C)c(C)c4[nH]3)cc2[nH]1
inactive: SK-MEL-2 melanoma 109% | EKVX NSCLC 91.6% | SN12C renal 120% | UO-31 renal 94.7% | TK-10 renal 132% | ACHN renal 104% | CAKI-1 renal 80.5% | A498 renal 115% | CCRF-CEM leukemia 83.7% | MOLT-4 leukemia 82.1% | SR leukemia 51.4% | RPMI-8226 leukemia 35.1% | OVCAR-8 ovarian 108% | OVCAR-5 ovarian 111% | OVCAR-4 ovarian 118% | SK-OV-3 ovarian 100% | OVCAR-3 ovarian 128% | HS 578T breast 108% | NCI/ADR-RES ovarian 102%

C=CCNC(=O)/C(=C/c1cccc([N+](=O)[O-])c1)NC(=O)c1ccccc1
inactive: SK-MEL-2 melanoma 18.9% | EKVX NSCLC 108% | SN12C renal 103% | UO-31 renal 90% | TK-10 renal 101% | ACHN renal 94% | CAKI-1 renal 90.6% | A498 renal 130% | CCRF-CEM leukemia 90.6% | MOLT-4 leukemia 101% | SR leukemia 207% | RPMI-8226 leukemia 108% | OVCAR-8 ovarian 98.7% | OVCAR-5 ovarian 101% | OVCAR-4 ovarian 99.3% | SK-OV-3 ovarian 99.9% | OVCAR-3 ovarian 108% | HS 578T breast 108% | NCI/ADR-RES ovarian 106%

Reference: PubChem BioAssay (NCI)
